Bioassay records deposited in PubChem by National Center for Advancing Translational Sciences (NCATS).
Rows were chosen to be rich in hits. Some 7.9% of all compounds tested hit in one or more screens of this group.
HT1080 IDH1KD tx – qHTS for induction of synthetic lethality in tumor cells producing 2HG: qHTS for the HT-1080-IDH1KD cell line; HT-1080 IDH1 knockdown viability, ATP luminescence, 48 h; 360,000 compounds, 2% hits; AID 686971, 2013; Potency, µM (series often up to 46.1 µM), without a hit: top-dose activity, negative = toxicity, usual class: cytotoxic;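 note: 0% = DMSO wells and -100% = cell-free medium wells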
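Using the IDH1-knockdown HT-1080 line run in the same batch and compound series as the NT line, viability after 48 h at 37 °C was determined by CellTiter-Glo luminescence and expressed as % activity.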
MCF10A rerep – A quantitative high throughput screen for small molecules that induce DNA re-replication in MCF 10a normal breast cells; MCF 10A DNA re-replication, Hoechst nuclear intensity, 48 h; Potency, µM (doses to about 46.1 µM), inactives show top-dose activity, positive = re-replication, most hits filed as activators; 350,000 compounds, 2.9% hits; note: % of control where 0% means no effect; nearly all actives have a fitted effect of over 50% in size
KB-3-1 tox – qHTS assay for MDR1-selective chemotherapeutics: Primary screen using the parental adenocarcinoma cell KB-3-1 | KB-3-1 viability, CellTiter-Glo ATP luminescence, 72 h | Potency, µM (doses to about 46.1 µM), usual class: cytotoxic | 400,000 compounds, 1.4% hits | AID 1347075, 2019; note: % is set by controls: 0 for no effect and ±100 for the full control effect; nearly all actives have a fitted effect of over 60% in size
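Cytotoxicity measured as CellTiter-Glo luminescence after 72 h at 37 C. Compound titrations were pinned onto drug-naive KB-3-1 parental adenocarcinoma cells grown in DMEM with 10% FBS, and normalized data fitted to concentration-response curves.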
KB-V1 cytotox – qHTS assay for MDR1-selective chemotherapeutics: Primary screen using the drug-selected MDR subline cells KB-V1; KB-V1 MDR cells viability, CellTiter-Glo, 72 h; Potency, µM (top dose mostly 46.1 µM), most hits filed as cytotoxic; 400,000 compounds, 3.4% hits; AID 1347076, 2019; note: % is set by controls: 0 for no effect and ±100 for the full control effect; nearly all actives have a fitted effect of over 60% in size
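Cytotoxicity toward P-gp-expressing KB-V1 cells was determined as loss of CellTiter-Glo luminescence after 72 h at 37 degrees C. Compounds were tested in quantitative HTS format across a concentration range, with curves fitted to normalized data.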
SW480 rereplic – A quantitative high throughput screen for small molecules that induce DNA re-replication in SW480 colon adenocarcinoma cells. SW480 DNA re-replication, Hoechst DNA content imaging, 48 h. AID 624297, 2012. Potency, µM (top dose mostly 46.1 µM), inactives show top-dose re-replication activation, usual class: activators. 340,000 compounds, 1.8% hits; note: % of control where 0% means no effect; nearly all actives have a fitted effect of over 55% in size
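Hoechst fluorescence of nuclei (405 nm excitation, 500-530 nm emission) measured by plate-scanning imager after 48 hr compound exposure at 37 C; re-replication scored as increased number of nuclei with elevated intensity.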
HT1080-NT tox – qHTS for induction of synthetic lethality in tumor cells producing 2HG: qHTS for the HT-1080-NT fibrosarcoma cell line; HT-1080-NT fibrosarcoma viability, CellTiter-Glo ATP luminescence, 48 h; Potency, µM (series often up to 46.1 µM), for the others: at the highest dose activity, negative = less viability, hits mostly cytotoxic; 360,000 compounds, 1.6% hits;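 note: NT is the 2HG producing partner of a matched IDH1 knockdown line; 0% = DMSO-treated cells and -100% = media-only wells without cells; nearly all actives have a fitted effect of over 55% in size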
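HT-1080-NT; 750 cells/well; 5% FBS RPMI; 48 h compound, 37 degrees C; CellTiter-Glo luminescence; curve fitting and curve-class assignment.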
Numbers without * were called inactive; i = inactive; ? = inconclusive; nt = not tested or not shown; [ ] = remark or other dose. Calls come from the whole dose curve; as a rule, active = well fitted curve in the direction sought with a large enough effect; inconclusive = small, poorly fitted or top-dose-only effect, or another doubt; inactive = no such curve, though single readings can be large; an effect the other way counts as inactive or inconclusive. Potency is the fitted concentration of half-maximal effect.

SMILES	HT1080 IDH1KD tx	MCF10A rerep	KB-3-1 tox	KB-V1 cytotox	SW480 rereplic	HT1080-NT tox
CCOc1ccccc1CNC(=O)C1CCN(c2nnc(C)c3c(C)n(-c4ccc(C)cc4)nc23)CC1	13µM*	23µM*	?	i	?	?
Cc1ccc(Cn2cccc2/C=C2/C(=N)N3C=CSC3=NC2=O)cc1	?	14%	i	i	8%	-25%
O=[N+]([O-])c1ccc2nc(NS(=O)(=O)c3ccc(F)cc3)sc2c1	-3%	7.3µM*	?	?	?	-2%
CCCNC(=O)CSc1ccc(S(=O)(=O)N(C)C2CCCCC2)cn1	3%	nt	i	i	nt	1%
CCN(CC)c1ccc(/C=C/c2nccc3ccccc23)cc1	nt	nt	i	i	nt	nt
COc1ccc(C(=O)Oc2cccc(Nc3ncnc4ccccc34)c2)cc1OC	5%	?	?	18µM*	-7%	-3%
COc1ccc(-c2nc3c(=O)n(C)c(=O)nc-3n(C)n2)cc1	nt	nt	0.65µM*	4.6µM*	nt	nt
CC1CC(C)CN(S(=O)(=O)c2ccc(C(=O)NNC(=O)c3ccccc3F)cc2)C1 (stereo unspecified)	7%	3%	i	i	-1%	-3%
CCc1ccccc1NC(=O)Cn1nnc(C(=O)NCc2ccco2)c1N	nt	nt	8.2µM*	?	nt	nt
CCCCn1c(/C=N/Nc2nc3ccccc3[nH]2)nc2ccccc21	15µM*	?	?	i	8.2µM*	?
S=C(NC1CCCCC1)N(CCc1nc2ccccc2[nH]1)C1CCCC1	-26%	15%	?	16µM*	3%	-15%
Cc1nc2c(c(=O)c3ccccc3n2C)c(=O)n1C1CCCCCC1	-3%	-3%	i	i	-8%	0%
COc1ccc(C(=O)CN2CCN(c3ccc(Cl)cc3)CC2)cc1OC	-3%	13%	i	i	19%	-1%
CCOc1cc(CNCc2cc(OC)cc(OC)c2)ccc1OC	?	7%	i	?	6%	?
CCOC(=O)c1cccc(NC(=O)Nc2ccc(OCC)cc2)c1	-9%	7%	i	?	0%	-11%
Cc1c(C)c(C)c(S(=O)(=O)N2CCNCC2)c(C)c1C	-43%	-2%	i	i	-2%	-35%
O=C1NC[C@H](CCCCN2C[C@H](Cc3ccccc3)N(CCC3CCCCC3)C(=O)C2=O)N(CCC2CCCCC2)C1=O	3%	nt	?	i	nt	-12%
COc1ccc(CSc2nc(C)cc(C)c2S(C)(=O)=O)cc1	-4%	?	i	?	-44%	-2%
COCCNc1nc2c(c(=O)n(Cc3ccc(OC)cc3)c(=O)n2C)n1C	3%	5%	i	i	-5%	5%
Oc1ccc(N=Nc2c(O)ccc3ccccc23)cc1	?	-5%	i	?	1%	11µM*
CCc1cc(=O)oc2cc(C)cc(OCC(=O)NCCc3c[nH]c4ccccc34)c12	-2%	3%	i	?	?	-13%
COc1ccccc1C(=O)N(Cc1nc(-c2ccc(Cl)cc2)no1)C(C)C	-22%	-5%	?	i	2%	-4%
N#Cc1ccc(OCCOCCNC2CCCC2)cc1	0%	-8%	i	i	-4%	3%
Cc1ccc2[nH]c3c(N4CCOCC4)ncnc3c2c1	?	10%	i	i	-6%	-29%
COc1cc(C=O)ccc1OS(=O)(=O)c1ccccc1[N+](=O)[O-]	-10%	-4%	i	i	?	-11%
SMILES	HT1080 IDH1KD tx	MCF10A rerep	KB-3-1 tox	KB-V1 cytotox	SW480 rereplic	HT1080-NT tox
CCOC(=O)c1cccnc1SCC(=O)NC(C)CC (stereo unspecified)	1%	-5%	i	i	-13%	10%
COc1ccc([N+](=O)[O-])cc1COc1cc(C)cc2oc(=O)cc(-c3ccccc3)c12	?	12µM*	21µM*	6.5µM*	?	?
O=C(O)CCC(=O)Nc1cccc2cccnc12	13%	-8%	i	i	0%	-9%
CCOC(=O)c1cnc2c(C)c(Cl)ccc2c1N1CCN(CC)CC1	15µM*	?	i	i	5%	15µM*
COc1ccc(C(=O)NCc2ccc(N3CCN(C(=O)OC(C)(C)C)CC3)cc2)cc1	-11%	23%	?	0.73µM*	8%	3%
Cc1nnc(SCC(=O)N2c3ccccc3C(C)(c3ccccc3)CC2(C)C)s1 (stereo unspecified)	-11%	?	16µM*	8.2µM*	6%	-18%
CC(C)CCNC(=O)NC(=O)CSc1nnc(-c2ccccc2F)n1N	10%	2%	i	i	-6%	5%
Oc1c(C(Nc2cccnc2)c2ccc(C(F)(F)F)cc2)ccc2cccnc12 (stereo unspecified)	nt	nt	i	i	nt	nt
CC(C)C(=O)NCCCc1ccccc1	23%	-4%	i	?	-6%	15%
Cc1cc(Cl)c(S(=O)(=O)N2CCSCC2)cc1OCC(=O)NC1CCCCC1	-22%	?	?	3.7µM*	?	?
Cc1ccc(OCC(=O)N2CCN(c3nnc(-c4ccc(C)cc4)c4ccccc34)CC2)cc1	?	?	16µM*	2.6µM*	?	14µM*
CCN(CC)C(=O)Cn1ncc2c([nH]c3ccccc32)c1=O	nt	nt	i	i	nt	nt
CC(CC(=O)Nc1ccc2c(c1)c(=O)n(C)n2-c1ccccc1F)c1ccccc1 (stereo unspecified)	4.1µM*	nt	?	?	nt	7.3µM*
N#C/C(=C/c1ccc(-c2ccccc2)o1)c1nc(-c2cccs2)cs1	1%	?	i	?	4%	-1%
CCN(c1ccccc1)S(=O)(=O)c1ccc(OC)c(NC(=O)CN(C)C)c1	-4%	?	i	i	13%	-8%
CCC(=O)NCCc1nc2cc(NC(=O)c3cccs3)ccc2n1C	4%	-5%	i	i	-3%	7%
O=C(Nc1ccc(-c2nc3ccc(NC(=O)c4cccs4)cc3[nH]2)cc1)c1cccs1	nt	?	6.5µM*	i	?	nt
O=C(c1ccco1)N1CCN(c2ncnc3c2nnn3Cc2ccccc2Cl)CC1	-17%	-8%	i	5.8µM*	-16%	2%
